In PubChem BioAssay AID1794844 (National Center for Advancing Translational Sciences (NCATS), 2023) one finds Potency data, which are given here for 48 compounds.

Fewer than 10 of roughly 2,800 compounds were called active. Another 7% or so got no clear call; they are omitted. The call rests on the fitted dose curve; in most records, active means well fitted inhibition curve with a large enough effect; inconclusive means small, poorly fitted or top-dose-only effect; inactive means no such curve, though single readings can be large or run the other way. Not all results are given here. Entries that show only a call come without a potency.
Potency means the concentration at half of the fitted maximal effect.

For the experiment, the target named is Metallo-beta-lactamase type 2 (Klebsiella pneumoniae) (UniProt C7C422). As to the kind of experiment: qHTS to identify inhibitors of the New Delhi Metallo-beta-lactamase (NDM): Nitrocefin screen against the machine-based learning selections. The settings on record: NDM-1 enzyme, nitrocefin hydrolysis, absorbance 485 nm; series mostly up to 38.4 µM. The text has this: Assay Submitter (PI): James Inglese Ph.D., Patricia Dranchak Ph.D., Mahesh Aitha Ph.D. Assay Development and Screening Technology Laboratory (ADST) National Center for Advancing Translational Sciences (NCATS), Rockville, MD National Institute of Health (NIH), Bethesda, Maryland The metallo-beta-lactamases (MBL) are a main antibiotic resistance mechanism evolved by bacteria. There is an urgent clinical need for MBL inhibitors to mitigate this growing threat. To support a machine-based learning study, qHTS has been used to experimentally test inhibitors identified by prediction tools.
Sequence of Metallo-beta-lactamase type 2 (Klebsiella pneumoniae) (C7C422 whole entry, looked up): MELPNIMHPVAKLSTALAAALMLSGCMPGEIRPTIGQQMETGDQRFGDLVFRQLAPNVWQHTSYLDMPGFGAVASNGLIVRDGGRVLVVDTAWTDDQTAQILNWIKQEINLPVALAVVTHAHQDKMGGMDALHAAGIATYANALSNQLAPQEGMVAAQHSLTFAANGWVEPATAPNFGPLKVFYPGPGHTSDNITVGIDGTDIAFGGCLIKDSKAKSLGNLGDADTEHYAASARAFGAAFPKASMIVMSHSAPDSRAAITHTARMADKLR
PROTOCOL TABLE (as described by Inglese et al., 2007) SEQUENCE No. (e.g., 1, 2, 3, etc.); […] (e.g., enzyme, Incubation, Reagent, etc.); VALUE; DESCRIPTION Primary Screen 1; NDM-1; 4 uL of 3 nM enzyme [2 nM final] in 50 mM HEPES (pH 7.0), 1 uM […], 0.01% Tween20; Use BioRaptr to dispense into two sets of Aurora black, clear bottom high base 1536-well plates 2; Compounds; 23 nL; Use Pin Tool (Wako) to transfer DMSO control and library compounds in DMSO 3; Incubate; >30 min 4a; Reagent; 2 uL of 50 uM nitrocefin [16.7 uM final] to one set of assay plates 4b; Reagent; 2 uL of 150 uM meropenem [50 uM final] to second set of assay plates 5a; Incubate; 15 min 5b; Incubate; 30 min 6a; Detector; Absorbance at 485 nm (bandwidth = 5 nm, 25 flashes/well) on Tecan Infinity 6b; Detector; Absorbance at 300 nm (bandwidth = 5 nm, 25 flashes/well) on Tecan Infinity NOTES (numbers refer to sequence above) 1; Column 1 of each plate received assay buffer without enzyme and columns 2-48 received enzyme for a final assay concentration of 2 nM. 2; Control plate contained DMSO in columns 1, 2, 3, and 4. 3; Compound interaction with enzyme. 4; Nitrocefin and meropenem substrates were prepared in the same assay buffer as step 1 for a final assay concentration of 16.7 uM and 50 uM, respectively, and added to all wells across respective sets of assay plates. 5; Default reader settings were applied for absorbance read at 485 nm (nitrocefin) or 300 nm (meropenem), bandwidth = 5 nm, 25 flashes/well. References: Inglese J, Shamu CE, Guy RK. 2007. Reporting data from high-throughput screening of small-molecule libraries. Nat Chem Biol. doi:10.1038/nchembio0807-438 Yasgar A, Shinn P, Jadhav A, Auld D, Michael S, Zheng W, Austin CP, Inglese J, Simeonov A. 2008. Compound Management for Quantitative High-Throughput Screening. J Lab Autom 13:79 - 89. doi:10.1016/j.jala.2007.12.004
On the technique in general: In qHTS, concentration-response curves come from the screen itself.
Take `CCN(CC)Cc1nc(C2(O)CCN(C)CC2)cs1`: the Potency result was “inactive”.

Regarding `O=[S+]([O-])(c1cccnc1)N1CCNc2cnc(Nc3ccc(-n4ccnc4)cc3)nc2C1`, the Potency result was “inactive”.

With `CN(C)Cc1cn(C[C@H]2C[C@@H](NC(=O)c3nc4ccccc4s3)[C@H](O)[C@@H]2O)nn1`, the Potency entry was “inactive”.

Regarding `O=C(NCc1nc(-c2ccncc2)n[nH]1)[C@H]1CCC[C@H](O)C1`, the Potency result is “inactive”.

As for `Cc1ccc(CN2CC[C@@H](CO)N(C)c3cccnc3C2)s1`, the Potency result is “inactive”.

As to `Cc1nnc(-c2cc(N3CCN(c4ccccn4)CC3)ccn2)n1C1CCCCC1`, the Potency entry was “inactive”.

On to `C[S+](=O)([O-])Nc1cccc(-c2cc(-c3cccnc3)c3cncn3c2)c1`, for which the Potency result is “inactive”.

For the compound `COC(=O)[C@@H](C)NC(=O)[C@H]1CN(C(=O)c2cccnc2)CCN1S(C)(=O)=O`, the Potency entry is “inactive”.

`COc1ccc(OC)c(CNC(=O)CC2CCOCC2)c1`: the Potency entry is “inactive”.

As for `c1ccc(-c2nnc3ccc(NC4CCC4)nn23)nc1`, the Potency entry was “inactive”.

For the compound `Cc1ccc2c(C)c(C(=O)N3CC(OCc4ccccc4F)C3)oc2c1`, the Potency result was “inactive”.

With `CCN(CC)C(=O)C[C@@H]1c2nc(NC(=O)N3CCOCC3)sc2C[C@@H]2[C@](C)(CO)[C@H](O)CC[C@]21C`, the Potency entry was “inactive”.

Consider `Cc1ccc(C2(O)CCN(C(=O)c3cnn4cc(CCO)cnc34)CC2)nc1`, for which the Potency entry was “inactive”.

On to `Cc1ccc(NC(=O)N[C@@H]2C=C(C(=O)N[C@H](CC(C)C)C(N)=O)C[C@@H](O)[C@@H]2O)cc1`, for which the Potency entry is “inactive”.

For the compound `O=C(NC1CC(=O)N(CCc2cccc(Cl)c2)C1)c1ccsc1` (stereo not drawn), the Potency result is “inactive”.

`CC1=C[C@@H](CNC(=O)c2ccc(F)cc2)[C@H](C(C)C)C[C@H]1CC(=O)N1CCN(C)CC1`: the Potency entry is “inactive”.

Take `O=C(N[C@H]1[C@H](O)[C@H](O)C[C@@H]1c1cccnc1)c1ccccn1`: the Potency result is “inactive”.

On to `CCCN(CC1CCOC1)C(=O)Nc1cccc(F)c1C` (stereo not drawn), for which the Potency result is “inactive”.

For `COC(=O)c1ccccc1NC(=O)Cn1cccc1-c1nc(-c2ccccc2)no1`, the Potency entry is “inactive”.

Regarding `Cc1noc2c(-c3cccc(O)c3)cc(-c3cccs3)nc12`, the Potency entry was “inactive”.

As to `CC(C)C[C@@H]1N[C@H](C(=O)NCCOc2ccccc2)Cc2c[nH]c3cccc1c23`, the Potency entry is “inactive”.

Take `COc1cccc(-c2cccc(CCOc3cnc4c(ccn4CC(=O)O)c3)c2)c1`: the Potency entry was “inactive”.

Regarding `COCc1cc(C[C@@H]2CC[C@H](O)[C@@H](CNS(=O)(=O)c3ccccc3)O2)no1`, the Potency entry is “inactive”.

`O=C(NCc1cc2n(n1)CCN(C1CCCCC1)C2)c1cnn2ccccc12`: the Potency result was “inactive”.

Turning to `CCOCCn1nc(C)cc1C(=O)N1C[C@@H](C)[C@](O)(C2CC2)C1`, the Potency entry was “inactive”.

As to `O=C(NCc1ccc2c(c1)OCO2)C1CCN(c2cn[nH]c(=O)c2)C1` (stereo not drawn), the Potency result was “inactive”.

For the compound `COCCNS(=O)(=O)c1cc(C(=O)O)cc(-c2ccc(OC)c(F)c2)c1`, the Potency result was “inactive”.

Regarding `O=C(c1cc(-c2ccc(O)cc2)n[nH]1)N1CCCC(CCc2ccc(F)cc2)C1` (stereo not drawn), the Potency result is “inactive”.

On to `Cc1ccc(C)c(-c2cc(C(=O)N3CCCC3c3nncn3C(C)C)[nH]n2)c1` (stereo not drawn), for which the Potency result was “inactive”.

Take `COc1ccc2c(c1)nc1n2[C@@H](CNC(=O)c2ccncc2)COC1`: the Potency result is “inactive”.

On to `Cc1cccc(C)c1-c1nc(C(=O)NCCc2ccc(Cl)cc2)n2ccccc12`, for which the Potency entry is “inactive”.

On to `O=C(O)[C@]12CCCN[C@@H]1CCN(Cc1ccc(-c3ccccn3)cc1)C2`, for which the Potency result is “inactive”.

In the case of `O=C(Cc1c[nH]c2ncc(-c3ccccc3F)cc12)NCc1cccnc1`, the Potency result is “inactive”.

On to `Cc1nn2cc(CCNCC3(O)CNCCOC3)nc2s1` (stereo not drawn), for which the Potency entry was “inactive”.

Turning to `CC(C)NC(=O)C[C@@H]1C[C@H]2O[C@H](CNCc3ccccc3Cl)[C@@H](O)[C@H]2O1`, the Potency result is “inactive”.

`Cc1oc(C(O)c2cccc(O)c2)nc1C(=O)Nc1ccc2[nH]c(=O)oc2c1` (stereo not drawn): the Potency result is “inactive”.

Turning to `CCn1cnnc1CC1CCN(C(=O)NC)C1` (stereo not drawn), the Potency result is “inactive”.

Take `O=C(C1CC1)N1CCC2(CC1)CCN(CCc1ccccc1)c1ccccc1O2`: the Potency result is “inactive”.

Regarding `Cc1cccc(N(CC(=O)N[C@H]2CC[C@H]2NC2CCCC2)S(C)(=O)=O)c1`, the Potency entry is “inactive”.

Turning to `CCc1noc([C@@H]2CC(F)(F)CN2C(=O)c2ccoc2C)n1`, the Potency entry was “inactive”.

Regarding `CC(=O)N1CCN(c2cc(-c3noc([C@@H]4CCCN4Cc4ccccc4C)n3)ccn2)CC1`, the Potency entry was “inactive”.

For `COc1ccccc1-n1cc(C(=O)NC[C@@H]2C[C@H](F)CN2)cn1`, the Potency entry was “inactive”.

As to `Clc1cccc(-c2cnc([C@@H]3COCCN3Cc3cnc[nH]3)[nH]2)c1`, the Potency is 13.7 µM (active).

Consider `O=C(CCCc1ccccc1)N[C@@H]1CN(c2ccncn2)C[C@H]1CO`, for which the Potency result is “inactive”.

For the compound `CN(C)C1CCN(c2nc(-c3ccncc3)nc3c2CNC3)C1` (stereo not drawn), the Potency entry was “inactive”.

Turning to `OCc1cccc(-c2ccc3ncc(Nc4cccc(F)c4)n3n2)c1`, the Potency entry is “inactive”.

Take `CS(=O)(=O)N[C@H]1C[C@H]2C(=O)Nc3ccc(-c4ccc5c(c4)OCO5)cc3C(=O)N2C1`: the Potency entry is “inactive”.

With `CC(C)NC(=O)N1CCN(C(=O)N2CCOCC2)[C@@H](C(=O)N[C@H](Cc2c[nH]c3ccccc23)C(N)=O)C1`, the Potency entry is “inactive”.
